In the library only some 6.4% were active in any assay of this set; here they are far more common.
VP16 counter – VP16 counterscreen qHTS for inhibitors of ROR gamma transcriptional activity; Drosophila S2 Gal4-VP16 UAS-luciferase, luminescence, 20 h; Potency, µM (highest dose often 53.6 µM), without a hit: at the top dose activity, negative = inhibition, most hits filed as inhibitors; 3.5% of 310,000 active;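 further: Gal4-VP16 expression switched on by copper sulfate through the metallothionein promoter; nearly all actives have a fitted effect of over 50% in size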
RORgamma inh – qHTS for inhibitors of ROR gamma transcriptional activity | Nuclear receptor ROR-gamma (Mus musculus), P51450 | Drosophila S2 Gal4-RORgamma UAS-luciferase reporter, 20 h | Potency, µM (series often up to 53.6 µM), without a hit: at the top dose activity change, negative = inhibition, hits mostly inhibitors | 5.4% of 310,000 active | AID 2551, 2010; further: nearly all actives have a fitted effect of over 60% in size
Target sequence (P51450 whole entry, looked up, the tested form may be a part): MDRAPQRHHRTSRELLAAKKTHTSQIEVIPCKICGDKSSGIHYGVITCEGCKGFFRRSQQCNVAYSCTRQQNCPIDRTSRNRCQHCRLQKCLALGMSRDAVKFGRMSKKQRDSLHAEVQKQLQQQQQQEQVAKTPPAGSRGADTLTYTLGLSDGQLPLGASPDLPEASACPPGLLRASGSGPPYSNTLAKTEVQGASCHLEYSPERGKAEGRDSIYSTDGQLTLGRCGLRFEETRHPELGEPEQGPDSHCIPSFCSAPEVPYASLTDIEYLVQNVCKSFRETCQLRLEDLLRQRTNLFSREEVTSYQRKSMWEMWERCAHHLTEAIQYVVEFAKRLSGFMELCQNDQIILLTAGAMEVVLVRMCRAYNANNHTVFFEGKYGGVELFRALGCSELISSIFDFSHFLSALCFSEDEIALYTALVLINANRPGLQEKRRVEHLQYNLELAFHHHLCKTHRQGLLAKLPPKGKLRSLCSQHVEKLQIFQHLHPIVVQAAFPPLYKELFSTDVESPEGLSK
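In this cell-based reporter format, copper sulfate (700 uM final) drives Gal4–ROR gamma fusion expression from a metallothionein promoter in Drosophila Schneider cells; compounds preincubated 1 hr, reporter read after 20 hr at ambient temperature.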
KinaseGlo FLuc – Counterscreen for Luciferase (Kinase-Glo TM) Inhibition; Luciferin 4-monooxygenase (Photuris pensylvanica), Q27757; Kinase-Glo luciferase, ATP luminescence, 8 min; AID 1379, 2008; 0.28% of 200,000 active; Potency, µM (doses to about 38.3 µM), inactives show top-dose activity change, negative = inhibition, hits mostly inhibitors; further: nearly all actives have a fitted effect of over 60% in size
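Kinase-Glo luciferase light output from ATP and luciferin was measured with 10 uM ATP, within the enzyme's linear range. Buffer: 50 mM imidazole pH 7.2, 50 mM KCl, 7 mM MgCl2, 0.01% Tween 20, 0.05% BSA; luminescence read after 8 min at ambient temperature.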
An asterisk follows results filed as active; ? = inconclusive; nt = no result given; [ ] = another dose, or the depositor's remark. The call rests on the fitted dose curve; in most records, active means well fitted curve in the direction sought with a large enough effect; inconclusive means small, poorly fitted or top-dose-only effect, or another doubt; inactive means no such curve, though single readings can be large; an effect the other way counts as inactive or inconclusive. On the % scale 0 is the no-effect control and ±100 the full control effect; potency means the concentration at half of the fitted maximal effect.

SMILES | VP16 counter | RORgamma inh | KinaseGlo FLuc
S=C(NCCc1ccccc1)N/N=C/c1cccc(Cl)c1Cl | ? | 22.4µM* | -0.6%
COc1cccc(C=O)c1OCCCOc1cccc2cccnc12 | -1.4% | 9.2% | nt
COc1ccc(C(=O)C(CN2CCOCC2)c2ccccc2)cc1 (configuration not stated) | ? | 12.6µM* | -7.1%
CCN(CC)C(=O)COc1ccc(/C(C)=N/NC(=O)c2ccccc2O)cc1 | -15.8% | ? | 1.1%
CCOC(=O)C1CCC/C1=N\NC(=O)CN(c1cc(OC)ccc1OC)S(=O)(=O)c1ccccc1 (configuration not stated) | -5.7% | -2.7% | nt
Cc1ccc(S(=O)(=O)NNC(=S)Nc2c(Cl)cccc2Cl)cc1 | ? | 10µM* | nt
COc1ccc(Cl)cc1NC(=S)NCCO | -5.9% | 4.1% | -1.9%
C/C(=N\NC(=S)NC1CCCCC1)c1ccc(OC(F)F)cc1OC(F)F | ? | ? | 3.3%
CCOc1cccc2cc(C(=O)Oc3ccc(OC)cc3)c(=O)oc12 | ? | -12.3% | nt
O=C(Nc1cccc([N+](=O)[O-])c1)c1cc2ccccc2cc1O | 4.47µM* | 5.01µM* | nt
CC(=O)c1cccc(NC(=S)NC2CC2)c1 | -3.9% | -17.7% | 3.0%
O=C(N/N=C1\CCSc2ccc(F)cc21)c1cccnc1 | -22.2% | -8.7% | -1.1%
CCOC(=O)c1c(C)c(C(=O)N2CCN(c3ccc(F)cc3)CC2)c(C)n1C | 7.6% | 18.9% | -0.2%
O=C(O)CC(NS(=O)(=O)Cc1ccccc1)c1cccc([N+](=O)[O-])c1 (configuration not stated) | -1.5% | 5.3% | nt
O=C(NNc1nc(-c2ccc(F)cc2)cs1)c1ccccc1 | ? | 5.01µM* | 7.5%
CSc1ccc(/C=N/n2c(Cc3ccc(Br)cc3)n[nH]c2=S)cc1 | -0.5% | ? | 2.2%
Cc1cc2c(cc(C(=O)NCCCN3CCOCC3)n2Cc2ccc(Cl)cc2)o1 | 10µM* | ? | -1.9%
O=C1C=C(O)c2cccc3cccc1c23 | 5.4% | -11.2% | nt
CC(=O)N1[C@H](Cc2ccccc2)C=C[C@]1(C)C(=O)O | -7.9% | -13.8% | -0.3%
COc1ccc(CSc2n[nH]c(C)n2)cc1Br | 12.5% | 39.9% | -0.2%
CC(=O)NCCC(=O)Nc1cc(S(=O)(=O)N2CCOCC2)ccc1Oc1ccccc1 | -3.4% | 1.6% | nt
O=C(O)c1ccc(NCCC2=CCCCC2)c([N+](=O)[O-])c1 | 6.0% | -0.4% | 2.0%
O=C(N/N=C/c1cccnc1)C(O)(c1ccccc1)c1ccccc1 | -13.4% | 2.4% | 1.3%
Cc1cc(C)n(C(=O)/C=C/c2cccs2)n1 | 17.6% | 0.4% | nt
O=C1c2ccccc2NC(c2cccc([N+](=O)[O-])c2)N1O (configuration not stated) | -0.8% | ? | nt
SMILES | VP16 counter | RORgamma inh | KinaseGlo FLuc
COc1ccccc1C(=O)ON=C1c2ccccc2-c2ccccc21 | ? | 36.7%[10 µM] | 2.8%
CC(C)(C)NC(=O)COC(=O)c1ccc(Cl)nc1 | 0.5% | 0.9% | 3.0%
COC(=O)c1ccc(/C=C/c2c(-c3ccsc3)oc3ccc(N4CCOCC4)cc23)cc1 | 6.8% | 22.5% | nt
COc1ccc(N2CCN(C(=O)c3ccc4c(c3)[nH]c(=S)n3c5ccccc5nc43)CC2)cc1 | 1.1% | -25.7% | -2.4%
Cc1ccc(Cn2c(=N)n(CC(=O)c3ccccc3)c3ccccc32)cc1 | 14.1µM* | 12.6µM* | -1.6%
C/C(=N\NC(=O)COc1ccc(C(C)(C)C)cc1)c1ccc(OC(F)F)cc1 | ? | ? | 0.5%
CCCCc1nc2n[nH]c(N)c2c2c1CCCC2 | 5.5% | -0.6% | -0.5%
CC(CCCC(C)(C)O)NCc1cn[nH]c1-c1ccc2c(c1)OCO2 (configuration not stated) | -0.2% | -10.6% | 4.6%
Cn1c(CS/C(N)=N/N=C/c2ccccc2)c(Br)c(=O)n1-c1ccccc1 | 15.0% | 23.3% | -0.7%
CCOc1ccc(NC(=S)NC(C)c2cccs2)cc1 (configuration not stated) | 5.01µM* | 3.16µM* | -3.1%
CC(C)(CNC(=O)CO/N=C1/C=C2CCC3C(C(O)C[C@@]4(C)C3CC[C@]4(O)C(=O)CO)[C@@]2(C)CC1)C(O)C(=O)O (some centres not stated) | 2.1% | 2.3% | nt
COC(=O)c1sc(NC(=O)c2ccoc2C)nc1C | 5.7% | ? | 7.94µM*
COc1ccc(/C=N/NC(=O)c2ccc(Br)cc2)c(OC)c1 | -16.2% | 11.2µM* | 4.8%
CC(Sc1ccccc1)C(=O)N1CCN(S(=O)(=O)c2ccccc2F)CC1 (configuration not stated) | 7.2% | 5.9% | nt
CC(=O)c1ccc(N/C=C\C(=O)c2ccc(C)cc2)cc1 | -6.1% | -33.5% | 0.5%
O=C(NCc1cnn(-c2ccc(F)cc2)c1)C1CCC(=O)N(C2CC2)C1 (configuration not stated) | -14.2% | -6.7% | nt
CSc1ccccc1NC(=O)CN(C)CC(=O)Nc1ccccc1C(F)(F)F | 3.4%[10 µM] | 8.91µM* | -1.0%
O=[N+]([O-])c1cc(C(F)(F)F)ccc1N1CCCC(O)C1 (configuration not stated) | -1.8% | 53.7% | 2.7%
C/C(=N/Oc1nc(C)cc(C)n1)c1ccc(Br)cc1 | ? | ? | -5.2%
COCc1cc(C)nc(SCC(=O)Nc2ccc3c(c2)n(C)c(=O)n3C)c1C#N | 0.5% | 5.7% | nt
COc1cc(/C=C/C(=O)O)cc(S(=O)(=O)NCCCC(=O)O)c1OC | -9.7%[10 µM] | 22.0% | 3.9%
CCCOc1ccc(CNC(=S)N/N=C/c2ccc([N+](=O)[O-])cc2)cc1 | 1.58µM* | 1.26µM* | -2.3%
COc1cnc(-c2ccccn2)nc1Sc1cccc(Cl)c1 | 8.91µM* | 2µM* | 1.1%
CCc1n[nH]c(=S)n1/N=C/c1ccc(NC(C)=O)cc1 | 1.4% | -24.8% | 3.0%
CC(C)(C(=O)N[C@H](CO)c1ccccc1)C(=O)N[C@H](CO)c1ccccc1 | 4.9% | 2µM* | nt
SMILES | VP16 counter | RORgamma inh | KinaseGlo FLuc
O=C(O)C1NCCN(C(=O)c2ccc3c(ccc4ccccc43)c2)C1C(=O)O (configuration not stated) | -9.0% | -6.1% | nt
Cc1ccc(C)c(S(=O)(=O)Nc2ccc(O)c(Sc3ncn[nH]3)c2)c1 | -16.6% | ? | nt
COCC1CCN(C(=O)c2cc(COc3cccc4cnccc34)on2)CC1 | 12.6µM* | 23.4% | nt
CC(C)(C)N(Cc1ccccc1)C(=O)CCc1ccccc1 | ? | ? | 1.5%
COC(=O)c1ccc(NS(=O)(=O)c2ccccc2)o1 | -10.8% | -0.1% | 5.9%
CCOc1c2c(nc3ccc(Cl)cc13)CCC2 | -24.5% | 11.2µM* | 4.0%

From PubChem
